According to PubChem BioAssay AID1619 (SRMLSC, 2009):
The whole screen tested about 220,000 compounds, of which about 830 (0.38%) were called active.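 Rule for the calls: active = compound inhibiting the enzyme by more than half at any dose during confirmatory dose-response retesting; inconclusive = strong single-dose inhibitors picked by rank but not retested; inactive = the rest.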 Not all results are given here. Measured potencies and affinities stand elsewhere.

target: Leucine aminopeptidase (Plasmodium falciparum (isolate 3D7)) (UniProt Q8IL11); assay: P. falciparum M17LAP inhibitors, primary screen, biochemical, fluorogenic H-Leu-NHMec substrate, 1536-well (AID 1619); conditions: recombinant M17LAP, H-Leu-NHMec fluorogenic kinetic assay; at 30 µM; active compounds read high;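 note: plate controls were full reaction with DMSO carrier for no effect and no enzyme background for full effect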
Sequence (Q8IL11 whole entry, looked up): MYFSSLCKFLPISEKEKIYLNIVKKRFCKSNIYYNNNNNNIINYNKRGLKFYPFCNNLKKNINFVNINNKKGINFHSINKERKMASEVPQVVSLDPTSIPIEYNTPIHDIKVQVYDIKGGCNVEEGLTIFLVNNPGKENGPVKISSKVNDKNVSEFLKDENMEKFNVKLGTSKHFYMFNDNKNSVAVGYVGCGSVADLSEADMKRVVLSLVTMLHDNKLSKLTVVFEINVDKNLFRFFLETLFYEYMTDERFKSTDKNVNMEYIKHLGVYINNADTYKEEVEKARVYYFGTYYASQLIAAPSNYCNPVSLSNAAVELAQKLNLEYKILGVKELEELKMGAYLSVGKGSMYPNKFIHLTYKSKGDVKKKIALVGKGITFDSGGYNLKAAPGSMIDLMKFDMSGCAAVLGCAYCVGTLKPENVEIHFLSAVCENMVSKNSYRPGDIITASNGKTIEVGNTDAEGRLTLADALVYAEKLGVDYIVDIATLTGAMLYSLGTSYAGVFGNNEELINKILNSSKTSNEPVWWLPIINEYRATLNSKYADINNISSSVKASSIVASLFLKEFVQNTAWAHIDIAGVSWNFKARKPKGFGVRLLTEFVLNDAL

inhibition, inactive:
Cc1cc(-c2nc(-c3ccc(C(C)(C)C)cc3)no2)no1 2.57%
COCCCNC(=O)c1ccc(C2SCC(=O)N2Cc2ccco2)cc1 (stereo not given) 9.82%
COc1cc(SC)ccc1C(=O)NCc1ccc(C)cc1 -9.45%
CCc1nnc(NS(=O)(=O)c2ccc(N3C(=O)c4ccccc4C3=O)cc2)s1 19.2%
CCc1nnc(NS(=O)(=O)c2ccc(N=CC3=C(O)CC(C)(C)CC3=O)cc2)s1 37.1%
COc1cccc(/C=C2/NC(=O)NC2=O)c1OCC(=O)Nc1ccccc1 1.46%
Cc1ccnc2nc(C(=O)OCCOc3ccc(F)cc3)nn12 -4.95%
Cc1ccc(OCC(=O)Nc2cccc(O)c2)cc1C 17.6%
Cc1ccc(OCC(=O)Nc2cc(C(=O)O)cc(C(=O)O)c2)cc1C -17.5%
N#Cc1cc2c(nc1SCC(O)CS(=O)(=O)Cc1ccccc1)CCCC2 (stereo not given) 22.9%
Cc1cc(C)c(C#N)c(SCCS(=O)(=O)Cc2ccccc2)n1 -2.33%
COC(=O)N/N=C/c1cccc(OCCSc2ccc(Cl)cc2)c1 11.2%
C/C(=N\NC(=O)Cc1cccn1C)c1ccc2ccccc2c1 32.5%
COc1cc(/C(C)=N/NC(=O)CSc2nc3ccccc3[nH]2)ccc1O 8.45%
C/C(=N\NC(=O)COc1ccccc1)c1ccc(O)cc1 16.8%
C/C(=N\NC(=O)Cc1c[nH]c2ccccc12)c1ccc2ccccc2c1 -0.21%
COc1cc(/C(C)=N/NC(=O)CSc2nnc(C)s2)ccc1O -1.63%
C/C(=N\NC(=O)Cc1ccc(F)cc1)c1ccc(O)cc1 6.85%
CN(C)c1ccc(NC(=S)N2CCN(c3ncc(C(F)(F)F)cc3Cl)CC2)cc1 -0.82%
COc1ccccc1N1CCN(CC(=O)Nc2ccc(-n3cnnn3)cc2)CC1 -1.4%
O=c1cc(N2CCOCC2)[nH]c(=O)n1C1CCCCC1 8.33%
CC(C)c1nc(-c2c(N)n(C)c(=O)n(C)c2=O)sc1C(=O)C(C)(C)C -3.01%
O=C(c1cc(-c2ccc3c(c2)OCO3)on1)N1CCOCC1 -10.2%
Cc1ccc(NC(=O)Nc2ccc(F)cc2)nc1 3.7%
CCC(=O)N1CCN(c2ccc(NC(=O)c3ccc([N+](=O)[O-])o3)cc2Cl)CC1 3.55%
CCOC(=O)N1CCN(C(=O)Nc2cccc3ccccc23)CC1 23.7%
Fc1cccc(CSc2ccc3nnc(-c4cccnc4)n3n2)c1 21.3%
O=C(NC(=S)Nc1ccccc1O)c1ccc(-c2ccc(Cl)cc2)o1 1.04%
COc1ccccc1NC(=S)NC(=O)c1ccc(-c2ccc(Cl)cc2)o1 4.34%
Cc1ccc(OCC(=O)Nc2ccc(N(C)C)cc2)cc1 -2.19%
Cc1cccc(-c2n[nH]c(=S)n2-c2ccccc2)c1[N+](=O)[O-] 0.12%
COc1ccc(-n2c(C(C)n3nc(C)c([N+](=O)[O-])c3C)n[nH]c2=S)cc1 (stereo not given) 31.2%
Cc1ccc(NC(=S)NC(C)(C)C)c([N+](=O)[O-])c1 -4.98%
CC1=C(C)CC(C(=O)NCc2ccc3c(c2)OCO3)C(C(=O)O)C1 (stereo not given) 45.8%
O=C(O)[C@H]1CCCC[C@H]1C(=O)NCCc1ccccc1 36.3%
COc1ccc(CNC(=O)C2CCNCC2)cc1 -2.52%
O=C(O)C1CCCCC1C(=O)NCCc1ccccc1 (stereo not given) 32.3%
CCC(c1nnnn1Cc1cccs1)N1CCN(C(=O)c2ccco2)CC1 (stereo not given) 16.8%
COc1ccc(CC(=O)O/N=C(\N)c2ccncc2)cc1 -0.41%
COc1ccc(-n2nc(C(=O)N3CCN(Cc4ccc5c(c4)OCO5)CC3)c3ccccc3c2=O)cc1 6.93%
Cc1nc(Nc2ccc(S(=O)(=O)N3CCCCC3C)cc2)c2nnn(Cc3ccccc3)c2n1 (stereo not given) 9.37%
COc1ccc(NC(=O)c2ccc(NCCN3C(=O)CCC3=O)c([N+](=O)[O-])c2)cc1 4.32%
COC(=O)c1ccccc1NC(=O)CSc1nc(O)c(-c2ccccc2)c(=O)[nH]1 5.3%
O=C(O)C(Cc1ccccc1)N1Cc2ccccc2C1=O (stereo not given) -1.49%
CSCC[C@@H](C(=O)O)N1Cc2ccccc2C1=O 5.39%
CCN(Cc1ccccc1)C(=O)Cn1c(=O)n(CC(=O)NCc2ccco2)c(=O)c2sccc21 -1.64%
CCN(C(=O)CSc1nnc2ccccn12)c1c(N)n(Cc2ccccc2)c(=O)[nH]c1=O 12.8%
N#C/C(=C\c1ccc(Cl)cc1)c1nc2ccccc2o1 8.5%
COc1ccc(/C=C(\CC(=O)O)c2nc3ccccc3o2)cc1 48.7%
COc1ccc(/C=C/C(=O)NCCC(=O)N2CCCN(C)CC2)cc1 0.13%
Fc1ccccc1Nc1nc(-c2ccncc2)nc2ccccc12 0.48%
CSCCC(NC(=O)c1cc(C(C)(C)C)oc1C)C(=O)O (stereo not given) 20.9%
Cc1cc(C(=O)NC(Cc2ccccc2)C(=O)O)c(C)o1 (stereo not given) -7.27%
O=C(C[n+]1ccc(/C=N/O)cc1)N(Cc1ccccc1)Cc1ccccc1 4.35%
COCCNC(=O)C(C)OC(=O)c1cc2sccc2n1C (stereo not given) 3.75%
Cn1cnnc1Sc1nc2ccccc2nc1NS(=O)(=O)c1ccccc1 53.8%
CC(=O)Nc1ccc(S(=O)(=O)Nc2nc3ccccc3nc2Sc2nncn2C)cc1 -11.7%
Cc1[nH]n(-c2cccc3ccccc23)c(=O)c1/C=N/NC(=O)c1cccc([N+](=O)[O-])c1 11.1%
CCSc1nnc(NC(=O)C2CCCCC2)s1 1.5%
CCSc1nnc(NC(=O)C2CC2c2ccccc2)s1 (stereo not given) 15%
CCSc1nnc(NC(=O)NC2CCCCC2)s1 -14.6%
CCSc1nnc(NC(=O)C2CCCCC2C(=O)O)s1 (stereo not given) 48.8%
CCOC(=O)c1cc(NC(=O)N(CC)C2CCCCC2)c(C)nc1C 1.12%
Cc1cc(C)cc(NC(=O)CSc2nc3c(c(=O)[nH]2)CN(Cc2ccc(F)cc2)CC3)c1 13.5%
Cc1ccc(NC(=O)CSc2nc3c(c(=O)[nH]2)CN(Cc2ccc(F)cc2)CC3)cc1C -0.17%
CSc1nc(=O)n(-c2ccccc2)c(C)c1C(C)=O 2.84%
COc1cccc(NC(=S)N(CCCN2CCCC(C)C2)Cc2cccs2)c1 (stereo not given) -0.27%
CCOC(=O)Nc1c2ccccc2nc2ccccc12 -87.5%
CCOC(=O)c1c(-c2ccccc2)oc2ccc(O)c(CN(C)C)c12 -6.67%
COc1ccc(CCNC(=O)C2CC(=O)N(CCc3ccc(C)cc3)C2)cc1OC (stereo not given) 5.63%
CCCn1c(SCC(=O)NC2CCCc3ccccc32)n[nH]c1=O (stereo not given) -0.96%
C=CCn1c(N)c(C(=O)N2CCN(C)CC2)sc1=S 14%
O=C(O)c1ccc(S(=O)(=O)Nc2ccc(O)c(Sc3nc4ccccc4s3)c2)cc1 40.7%
O=C(O)c1cccc(S(=O)(=O)Nc2ccc(O)c(Sc3nc4ccccc4s3)c2)c1 42.9%
COc1cccc(Nc2ccc(Nc3cccc(OC)c3)nn2)c1 -1.13%
CCOc1ccc(Nc2nc3ccccc3c(=O)s2)cc1 4.25%
CCOc1ccc(NC(=O)Nc2nnc(CC)s2)cc1 9.94%
COc1cccc(Nc2nc3ccc(OC)cc3s2)c1 14.2%
O=C(CSc1ccc(Cl)cc1)N1CCC(c2nc3ccccc3s2)CC1 1%
CCn1c(SCC(=O)N(C)c2c(N)n(Cc3ccccc3)c(=O)[nH]c2=O)nc2ccccc21 -11.8%
Cc1c(C(=O)NCc2ccccc2)c(-c2ccccc2)nn1-c1ccccc1 6.71%
O=C(COc1ccccc1Cl)N1CCN(c2ncccn2)CC1 5.76%
O=C(O)CSc1nc(C(F)(F)F)cc(=O)n1-c1ccccc1 -6.87%
COCCCNC(=O)c1ccc(Cn2c(=O)c3ccccc3n(CC(=O)NCc3ccco3)c2=O)cc1 -3.96%
CCN(CC)c1ccc(NC(=O)CSc2nc3ccccc3c(=O)n2-c2cc(S(=O)(=O)N(C)C)ccc2C)cc1 -13%
Clc1ccccc1Nc1ncnc2c1nnn2Cc1ccccc1 5.79%
CC(=O)Oc1ccc(C(=O)[C@H]2[C@H]3C(=O)N(c4ccc(C)cc4)C(=O)[C@H]3[C@@H]3C=CC=NN32)cc1 14.6%
COc1ccccc1CNc1ncnc2nc[nH]c12 6.16%
c1ccc(CNc2ncnc3nc[nH]c23)cc1 45.1%
COc1cc2c(cc1OC)CN(C(=S)Nc1ccc(Cl)cc1)CC2 1.81%
CC1CN(C(=O)N2CCOCC2)CCN1C(=O)N1CCOCC1 (stereo not given) -0.08%
CCOC(=O)c1cc(-c2csc(-c3ccc(C(F)(F)F)cc3)n2)on1 -0.99%
C=CCNC(=O)/C(=C\C=C\c1ccccc1)NC(=O)c1ccccc1Cl -0.22%
O=C(NCCCO)/C(=C\C=C\c1ccccc1)NC(=O)c1ccccc1Cl 18.5%
CCc1ccc(C(=O)CSc2nc3cc(S(=O)(=O)N4CCOCC4)ccc3n2CC)cc1 16.6%
